Each sequence was assayed against RUNX1 (Homo sapiens, UniProt Q01196 1-453) (assay: custom PBM; custom protein-binding microarray; buffer, salt, pH and temperature not stated; high values mean tight binding). Conditions: dsDNA, one strand shown.
Sequence of RUNX1 (Q01196 whole entry): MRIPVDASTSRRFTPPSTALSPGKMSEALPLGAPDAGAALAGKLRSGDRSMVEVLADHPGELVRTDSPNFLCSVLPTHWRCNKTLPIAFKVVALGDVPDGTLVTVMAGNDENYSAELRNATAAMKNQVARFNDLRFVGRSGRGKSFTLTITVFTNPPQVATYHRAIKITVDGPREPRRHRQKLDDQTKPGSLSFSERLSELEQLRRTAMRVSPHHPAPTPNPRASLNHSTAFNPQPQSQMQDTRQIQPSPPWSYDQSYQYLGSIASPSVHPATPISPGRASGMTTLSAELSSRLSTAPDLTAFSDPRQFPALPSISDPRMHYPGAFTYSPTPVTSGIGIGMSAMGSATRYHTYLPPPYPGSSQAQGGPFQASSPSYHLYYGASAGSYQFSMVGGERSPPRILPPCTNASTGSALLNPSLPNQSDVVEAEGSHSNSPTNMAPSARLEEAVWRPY

| Sequence | binding signal |
| --- | --- |
| GCGCACATTTCCCTTAAATCATACACGCACACATACACATACACACATACACATACGCAC | 11 log fluorescence intensity |
| GCGCACATTTCCCGTAAATTATACACGCACACATACACATACACACATACACATACGCAC | 10.9 log fluorescence intensity |
| GCGCATATTTCCCGTAAATCATACACGCACACATACACATACACACATACACATACGCAC | 10.9 log fluorescence intensity |
| CGCGCACTCTGTGGTTACGCACATACGCACACATACACATACACACATACACATACGCAC | 11.7 log fluorescence intensity |
| GCATACTGCTGACGTCAGCCACATACGCACACATACACATACACACATACACATACGCAC | 10.9 log fluorescence intensity |
| GCATACGGCTGACATCAGCCACATACGCACACATACACATACACACATACACATACGCAC | 10.9 log fluorescence intensity |
| CGCGCACTCTGTGGTGGCGCACATACGCACACATACACATACACACATACACATACGCAC | 11.1 log fluorescence intensity |
| CGCGCACTCTGTGGTTGCTCACATACGCACACATACACATACACACATACACATACGCAC | 11.4 log fluorescence intensity |
| CGCGCACTATGTGGTTGCGCACATACGCACACATACACATACACACATACACATACGCAC | 11.3 log fluorescence intensity |
| GCATACGGCTGAGGTCAGCCACATACGCACACATACACATACACACATACACATACGCAC | 10.9 log fluorescence intensity |
| GCGCACATTTCCTGTAAATCATACACGCACACATACACATACACACATACACATACGCAC | 10.9 log fluorescence intensity |
| GCGCACATTTCCGGTAAATCATACACGCACACATACACATACACACATACACATACGCAC | 11 log fluorescence intensity |
| GCGCACATTTCCCGTAAATCATACACGCACACATACACATACACACATACACATACGCAC | 11 log fluorescence intensity |
| GCGCACATCTCCCGTAAATCATACACGCACACATACACATACACACATACACATACGCAC | 10.9 log fluorescence intensity |
| GCGCACATTTCACGTAAATCATACACGCACACATACACATACACACATACACATACGCAC | 10.9 log fluorescence intensity |
| GCATACGGCTGACGTCAACCACATACGCACACATACACATACACACATACACATACGCAC | 11 log fluorescence intensity |

| Sequence | binding signal |
| --- | --- |
| CGCGCACTCTGTGGTTGCCCACATACGCACACATACACATACACACATACACATACGCAC | 11.3 log fluorescence intensity |
| CGCGCACTCTGTGGCTGCGCACATACGCACACATACACATACACACATACACATACGCAC | 10.9 log fluorescence intensity |
| GCATACGGCTGACGTCATCCACATACGCACACATACACATACACACATACACATACGCAC | 10.9 log fluorescence intensity |
| CGCGCACTCTGTGGGTGCGCACATACGCACACATACACATACACACATACACATACGCAC | 10.9 log fluorescence intensity |
| CGCGCATTCTGTGGTTGCGCACATACGCACACATACACATACACACATACACATACGCAC | 11.4 log fluorescence intensity |
| GCATACGGCTGACGGCAGCCACATACGCACACATACACATACACACATACACATACGCAC | 10.9 log fluorescence intensity |
| CGCGCTCTCTGTGGTTGCGCACATACGCACACATACACATACACACATACACATACGCAC | 11.4 log fluorescence intensity |
| GCGCACAGTTCCCGTAAATCATACACGCACACATACACATACACACATACACATACGCAC | 10.9 log fluorescence intensity |
| GCATACGGTTGACGTCAGCCACATACGCACACATACACATACACACATACACATACGCAC | 11 log fluorescence intensity |
| GCATACGGCTGACGTCAGTCACATACGCACACATACACATACACACATACACATACGCAC | 10.9 log fluorescence intensity |
| CGCGCACTCTGTGTTTGCGCACATACGCACACATACACATACACACATACACATACGCAC | 11 log fluorescence intensity |
| CGCGCACTCTGTGGTTGAGCACATACGCACACATACACATACACACATACACATACGCAC | 11.5 log fluorescence intensity |
| CGCGCACTGTGTGGTTGCGCACATACGCACACATACACATACACACATACACATACGCAC | 11 log fluorescence intensity |
| GCGCACATTTCCCCTAAATCATACACGCACACATACACATACACACATACACATACGCAC | 10.9 log fluorescence intensity |
| GCATACGGCTGCCGTCAGCCACATACGCACACATACACATACACACATACACATACGCAC | 11 log fluorescence intensity |
| GCATACGGCTGACGTAAGCCACATACGCACACATACACATACACACATACACATACGCAC | 11 log fluorescence intensity |

Reference: PMC6602471
